In PubChem BioAssay (NCI):
This is part of a sample that, as a whole, favours compounds with a hit. Of some 79,000 tested, about 15% had one in any assay. Active and inactive are the calls of the source. No stated cut-off is given here; in the data, active means growth inhibition above about 70%; inactive means the rest.

Assays:
[1] = NCI Yeast Anticancer Drug Screen. Data for the rad50 strain (AID 155);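 further: 0% = growth of vehicle-only cultures of the same strain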; settings: S. cerevisiae rad50 strain growth inhibition; at 50.0 µM; hits give high values
Outline: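 Vehicle-treated cultures provide the reference for the growth inhibition reported for compound-exposed, repair-deficient yeast.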

[2] = NCI Yeast Anticancer Drug Screen. Data for the mec2-1 strain (AID 157); settings: S. cerevisiae mec2-1 strain, at 50.0 µM, hits give high values
Outline: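 Each compound was tested on mec2-1 yeast, a strain altered in DNA damage repair or cell cycle control. Growth inhibition is reported relative to vehicle.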

[3] = NCI Yeast Anticancer Drug Screen. Data for the sgs1 mgt1 strain (AID 161);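 further: 0% = growth of cultures given vehicle only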; settings: S. cerevisiae sgs1 mgt1 strain, at 50.0 µM, hits give high values
Outline: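 Inhibition of yeast growth, normalised to vehicle-treated controls, is reported for a strain bearing genetic alterations in DNA damage repair.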

[4] = NCI Yeast Anticancer Drug Screen. Data for the cln2 rad14 strain (AID 165);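 further: 0% = growth equal to vehicle treated cultures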; settings: S. cerevisiae cln2 rad14 strain, at 50.0 µM, hits give high values
Outline: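 Test compounds were added to cln2 rad14 yeast cultures; inhibition of growth was then determined by comparison with vehicle treatment.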

[5] = NCI Yeast Anticancer Drug Screen. Data for the bub3 strain (AID 167); settings: S. cerevisiae bub3 mutant strain, at 50.0 µM, hits give high values
Outline: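 Mutant yeast screening strain plus compound; vehicle-treated cultures serve as the 0% inhibition reference.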

[6] = NCI Yeast Anticancer Drug Screen. Data for the mlh1 rad18 strain (AID 175); settings: S. cerevisiae mlh1 rad18 strain growth inhibition; at 50.0 µM; hits give high values
Outline: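 Inhibition values reflect reduced growth of mutant yeast versus vehicle-treated controls following compound exposure; the mutations affect DNA damage repair.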

Measured: growth inhibition

CCOC(=O)c1ccc(NCCCNc2ccc(C(=O)OCC)cc2)cc1
inactive: [1] -8.05% | [2] 13.8% | [3] 1.45% | [4] 0.35% | [5] 4.7% | [6] 9.5%

CCCCCCCCCCCCCC(=O)N(CCCCCCCCC)CC(O)C(O)C(OC1OC(CO)C(O)C(O)C1O)C(O)CO (centres undefined)
inactive: [1] -13.8% | [2] -41.4% | [3] -17.4% | [4] -28.4% | [5] -49.1% | [6] -56.5%

NC(=O)c1c(N)nnc(-c2ccccc2)c1-c1ccccc1
inactive: [1] -6.15% | [2] -7.65% | [3] -5.75% | [4] -25.8% | [5] -3.45% | [6] -16.2%

CC(=O)C1COC(O)C1C (centres undefined)
inactive: [1] -5.45% | [2] -21.9% | [3] -15.2% | [4] 13.4% | [5] -24.6% | [6] 2.05%

CC1(C)SCCNC1=O
inactive: [1] 3.35% | [2] 8.45% | [3] 8.8% | [4] 11.8% | [5] 15.8% | [6] 4.75%

CCOC(=O)c1cnc(SC)nc1Nc1ccc(OC)cc1
inactive: [1] 47.4% | [2] 8.55% | [3] 7.35% | [4] 9.6% | [5] 21.2% | [6] 50.1%

Cc1ccc(S(=O)(=O)N/N=C(\C(=O)c2ccccc2)c2ccccc2)cc1
inactive: [1] 45% | [2] 18.2% | [3] 39.4% | [4] 28.1% | [5] 23.6% | [6] 36.6%

O=C(Nc1cccc2ccccc12)c1ccccc1
inactive: [1] 18.4% | [2] -38.2% | [3] -0.25% | [4] -37.2% | [5] -9.45% | [6] 19.4%

CCCC(C)OS(=O)(=O)c1ccc(C)cc1 (centres undefined)
inactive: [1] 13% | [2] -6.55% | [3] 0.75% | [4] -36.5% | [5] 8.85% | [6] 5.05%

O=c1ccc2cc3ccoc3c(OCCOCCOCCOCCOc3c4occc4cc4ccc(=O)oc34)c2o1
inactive: [1] 14.7% | [2] 17.4% | [3] 11.4% | [4] -17.2% | [5] 3.5% | [6] 26.8%

C(=N\c1nc2ccccc2s1)/c1cccs1
inactive: [1] -15.7% | [2] -34% | [3] -14.8% | [4] -5.95% | [5] 3.45% | [6] -19.4%

CCOC(=O)C1C(c2ccccc2)ON(c2ccccc2)C1c1cccc([N+](=O)[O-])c1 (centres undefined)
inactive: [1] 22.2% | [2] 3.9% | [3] -4.05% | [4] -11.5% | [5] 3.3% | [6] 1.65%

CC(CCc1cccc2ccccc12)C(=O)O (centres undefined)
inactive: [1] 29.6% | [2] 30.4% | [3] 28.9% | [4] 26.1% | [5] 30.3% | [6] 43.3%

CN(CCN1CCOCC1)C(c1ccccc1)c1ccccc1
inactive: [2] 66.3% | [4] 61.8% | [5] 52.4% | [6] 67.4%
active: [1] 83.7% | [3] 87.9%

C=CCNC(=O)C[n+]1cccc(C(=O)NC)c1
inactive: [1] 22.6% | [2] 8.35% | [3] -9.15% | [4] -5.35% | [5] -0.45% | [6] -17.8%

N#C/C(=C\c1ccc2[nH]ccc2c1)C(=O)NCCCCNC(=O)/C(C#N)=C/c1ccc2[nH]ccc2c1
inactive: [1] 5.35% | [2] 23.2% | [3] 10.4% | [4] -21.4% | [5] 9.65% | [6] 5.7%

NCCCCCCCCCCC(=O)O
inactive: [1] -7.25% | [2] -7.6% | [3] -10.7% | [4] -11.2% | [5] -5.9% | [6] -2.8%

N#CC(NCc1ccccc1)C(O)c1ccccc1 (centres undefined)
inactive: [1] 17.8% | [2] 11% | [3] 2.25% | [4] 16.8% | [5] 9.25% | [6] 11.9%

Nc1ccccc1C(=O)CC1OC(=O)c2ccccc21 (centres undefined)
inactive: [1] 19.6% | [2] 12.1% | [3] 7.35% | [4] 4% | [5] 7.8% | [6] -13.7%

C#CCNC(=O)NCCCC(NC(C)=O)C(=O)NCc1ccccc1 (centres undefined)
inactive: [1] 41% | [2] -12.2% | [3] -4.65% | [4] 32.1% | [5] -5.75% | [6] -8.15%

N#CC(=S)N(C(=O)c1ccc(Cl)cc1)c1ccccc1Cl
inactive: [1] -1.4% | [2] 28.6% | [3] 12.6% | [4] -18.9% | [5] 45.5% | [6] 24.9%

NC(=O)N/N=C(\CCC(=O)N(Cc1ccccc1)Cc1ccccc1)CC(=O)c1ccc(F)cc1
inactive: [1] -1.5% | [2] 10.8% | [3] -30.9% | [4] 18.8% | [5] -7.9% | [6] -14.9%

CSc1ccc(C2=CCCCC2)cc1
inactive: [1] -4.35% | [2] -1.7% | [3] 0.05% | [4] -15% | [5] 0.95% | [6] 17.9%

CCN(CC)C(=O)c1cccc(C(=O)N(CC)CC)n1
inactive: [1] 11.1% | [2] 3.6% | [3] 10.2% | [4] 39.4% | [5] 21.4% | [6] 24.7%

COC(=O)c1nnn(-c2ccc(C)c(C)c2)c1C(=O)c1ccccc1
inactive: [1] -2.7% | [2] -2.5% | [3] -15.2% | [4] 16.5% | [5] -8.25% | [6] 29.1%

O=C1OCC/C1=C\c1cccc([N+](=O)[O-])c1
inactive: [1] 10.4% | [2] 14.4% | [3] 11.2% | [4] -42.7% | [5] 22.5% | [6] 26.9%

Cc1ncc([N+](=O)[O-])n1Cc1nncs1
inactive: [1] -9.35% | [2] -11.4% | [3] -7.95% | [4] -31.9% | [5] -19.3% | [6] -14.2%

CC(=O)N(C)O
inactive: [1] 21.2% | [2] 17.4% | [3] -4.05% | [4] -5.85% | [5] -19.9% | [6] -0.4%

CCOC(=O)c1cnc(SCc2ccccc2)[nH]c1=O
inactive: [1] -6.1% | [2] -9.8% | [3] -17.7% | [4] -3.7% | [5] -16.6% | [6] -13.3%

Cc1ccc(S(=O)(=O)NC2(C=O)CCCC3CCCCC32)cc1 (centres undefined)
inactive: [1] 33% | [2] 6% | [3] -5.45% | [4] -9.15% | [5] 0% | [6] 20.6%

O=C1OC(c2ccccc2)=N/C1=C\c1cccnc1
inactive: [1] 12.3% | [2] -3.25% | [3] 0% | [4] -10.3% | [5] -5.8% | [6] 13.1%

Nc1ccc(OCCCc2c(N)nc(N)nc2N)c(Cl)c1
active: [1] 98% | [2] 99.1% | [3] 99.3% | [4] 98.2% | [5] 98.3% | [6] 98.5%

CCN(CC)CCCNc1ccc([N+](=O)[O-])c2nc3ccccc3c(N)c12
inactive: [1] 21.4% | [2] -0.2% | [3] 15.8% | [4] 32.9% | [5] -17.1% | [6] 63.8%

Oc1ccccc1C=Nc1ccc(Cl)cn1
inactive: [1] 17.2% | [2] 15.2% | [3] 16.2% | [4] 21.6% | [5] 18.9% | [6] 20.8%

CCCC(O)C(C)(C)C (centres undefined)
inactive: [1] -35.7% | [2] -67.5% | [3] -51.6% | [4] -11.2% | [5] -43.5% | [6] -42%

CC(=O)c1c(Cl)cc(Cl)c(Cl)c1Cc1c(Cl)c(Cl)cc(Cl)c1C(C)=O
inactive: [1] 9.5% | [2] 9.8% | [3] 7% | [4] 18.2% | [5] 5.95% | [6] 9.55%

O=C1C2(CCCC13OC3c1ccccc1)OC2c1ccccc1 (centres undefined)
inactive: [1] -20.9% | [2] -11.1% | [3] -5.15% | [4] -14.4% | [5] 23.3% | [6] -3.6%

CCS(=O)(=O)c1ccc(NC(=O)OC2CCCCCC2)cc1
inactive: [1] -2.65% | [2] -2.25% | [3] 25.8% | [4] -1.25% | [5] 12.3% | [6] 7.8%

CCOC(=O)C(C#N)CCC(C)=O (centres undefined)
inactive: [1] -12.3% | [2] -11.1% | [3] 17.4% | [4] -24.4% | [5] -7.8% | [6] -28.6%
